ADAM17 inh: inhibitors of human ADAM17; recombinant ADAM17, EDANS/DABCYL FRET peptide cleavage; 370,000 tested, 0.83% active; inhibition, % at 6.95 µM; P78536;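 active means inhibition above the mean of compounds lying between control limits plus 3 SD, set per campaign, cut at about 8.5% in these data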;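 further: 0% = DMSO-only wells as the low control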
MPTP inh: blocks calcium-induced mitochondrial swelling. AID 602449. isolated mouse mitochondria, Ca2+ swelling absorbance, 30 min. inhibition, % at 10 µM. 360,000 tested, 1.4% active;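 active means inhibition of 50% or more, scaled per plate between neutral and stimulator controls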;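 further: 0% = DMSO wells given calcium and 100% = 1 mM EGTA wells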
Pemphigus Ab inh: inhibitors of pemphigus antibody binding to human desmoglein-3 | P32926 | DSG3-coupled beads, scFv-anti-DSG3-GFP binding, flow cytometry; stronger effect = lower value | binding (percent of control), % at 10 µM | 310,000 tested, 0.48% active;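 active means binding more than 3 SD below its plate's average and above zero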;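 further: hits lower antibody fragment binding to DSG3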
proKLK7 act: activates the human kallikrein-7 zymogen | P49862 | purified proKLK7, EDANS-DABCYL substrate fluorescence; 100% is mature enzyme control, 0% vehicle | activation, % at 7 µM | 370,000 tested, 0.9% active;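 active means activation above the mean of all tested compounds plus 3 SD, computed per campaign excluding outliers beyond control limits, cut at about 13% in these data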
Target sequence (P49862 whole entry, looked up): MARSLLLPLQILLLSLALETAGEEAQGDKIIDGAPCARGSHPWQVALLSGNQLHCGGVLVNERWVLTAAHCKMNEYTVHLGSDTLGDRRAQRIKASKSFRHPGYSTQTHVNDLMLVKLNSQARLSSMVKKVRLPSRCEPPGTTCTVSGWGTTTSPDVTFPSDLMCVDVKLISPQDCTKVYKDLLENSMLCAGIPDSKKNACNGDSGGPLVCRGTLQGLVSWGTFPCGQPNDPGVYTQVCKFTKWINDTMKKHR
rCAG binder: binds r(CAG) RNA repeats. AID 651821. 370,000 tested, 1.3% active. r(CAG) RNA repeat, TO-PRO-1 dye displacement fluorescence. inhibition, % at 3 µM;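 active means inhibition above the plate cutoff, the mean of all test compounds on that plate plus 3 SD, cut at about 35% in these data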;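 further: 0% = DMSO alone and 100% = 100 µM mitoxantrone as full dye displacement; higher means more dye released from RNA so lower well fluorescence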
ADAM10 inh: ADAM10 inhibition, QFRET primary screen. O14672. recombinant ADAM10, EDANS/DABCYL FRET peptide cleavage, 3 h. inhibition, % at 7 µM. 370,000 tested, 0.62% active. AID 720582;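 active means inhibition above a per-campaign cutoff equal to the mean of compounds falling between control-based bounds plus 3 SD, cut at about 20% in these data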;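 further: 0% = DMSO wells while the 100% control is not disclosed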
Rh123 counter: Rhodamine 123 counter-screen of mitochondrial pore hits; shares compounds with MPTP inh; isolated mitochondria, membrane potential, Rhodamine 123 fluorescence; inhibition, % at 10 µM; 5,000 tested, 78% active; AID 624504; in the data active means inhibition above about 22%;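 further: 0% = DMSO vehicle and 100% = positive control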
MPTP swell DR: MPTP inhibition, dose response swelling confirmation | shares compounds with MPTP inh | isolated mitochondria swelling, absorbance | IC50, µM | 780 tested, 58% active; in the data active means IC50 below about 20 µM
MPTP cs DR: active in counter-screen for permeability transition pore inhibitors | IC50, µM | isolated mitochondria counterscreen, fluorescence read-out | 780 tested, 49% active | AID 651564 | shares compounds with MPTP inh; in the data active means IC50 below about 80 µM
Starred values were filed as active, the others as inactive; ! = a repeat was not active. The list is not random: actives were taken first. Their share in the collection is about 4.7%.

`Cc1ccc(N=Cc2cc(Cc3ccccc3Cl)cc([N+](=O)[O-])c2O)c(O)c1` gave MPTP inh 84*, Pemphigus Ab inh 103 and Rh123 counter 53*.
Screening O=C(CCN1C(=O)/C(=C\c2ccccc2)SC1=S)NNC(=O)c1cccnc1 returned ADAM17 inh -1, MPTP inh 80*, Pemphigus Ab inh 72*, proKLK7 act 0, rCAG binder 1, ADAM10 inh 0 and Rh123 counter 70*.
Screening O=C(CCN1C(=O)/C(=C/c2ccc(F)cc2)SC1=S)NC1C=CS(=O)(=O)C1 (centres undefined) returned ADAM17 inh -3, MPTP inh 1, Pemphigus Ab inh 60*, proKLK7 act 1, rCAG binder 2 and ADAM10 inh 1.
For COC(=O)/C=C1/SC(=NC(=O)c2ccccc2)NC1=O the results were ADAM17 inh -6, MPTP inh -1, Pemphigus Ab inh 100, proKLK7 act 0, rCAG binder 7 and ADAM10 inh -2.
Cc1cc(C)nc(NS(=O)(=O)c2ccc(NC(=O)c3ccco3)cc2)n1 was read as ADAM17 inh 2, MPTP inh 0, proKLK7 act 1, rCAG binder 0 and ADAM10 inh 8.
For O=C(Cc1cn(Cc2ccccc2)c2ccccc12)Nc1ccc(Oc2cccnc2)cc1 the results were ADAM17 inh 7, proKLK7 act 1, rCAG binder 11 and ADAM10 inh 12.
`N#Cc1cnc2sc3ccccc3n2c1=N` gave ADAM17 inh -3, MPTP inh 72*, Pemphigus Ab inh 100, proKLK7 act 0, rCAG binder 2, ADAM10 inh -9 and Rh123 counter 81*.
`C=CCC[C@@H](Cc1ccc(F)cc1)C(=O)OC[C@@H](Cc1c[nH]c2ccccc12)NC(=O)[C@@H](CC=C)CC(=O)N[C@@H](CO)Cc1ccccc1` gave ADAM17 inh 5, MPTP inh 0, Pemphigus Ab inh 132, proKLK7 act -1, rCAG binder 11 and ADAM10 inh 17.
`CCC(C)Sc1ccc(-c2nc3cc(C)ccn3c2NC2CCCCC2)cc1` (centres undefined) gave ADAM17 inh -3, MPTP inh 56*!, Pemphigus Ab inh 114, proKLK7 act -8, rCAG binder -12, ADAM10 inh -21 and Rh123 counter 101*.
CSc1ccc(CN2C(=O)C(F)(F)Oc3c(C(C)=O)cccc32)cc1 was read as MPTP inh 74* and Rh123 counter 75*.
Screening NS(=O)(=O)c1cccc(NC(=O)COC(=O)c2ccc(S(=O)(=O)N3CCOCC3)cc2)c1 returned ADAM17 inh 2, MPTP inh -4, Pemphigus Ab inh inconclusive, proKLK7 act 0, rCAG binder 3 and ADAM10 inh 0.
For COc1ccc(-n2c(C)c(C(C)=O)c3cc(O)ccc32)cc1 the results were ADAM17 inh -1, MPTP inh 0, Pemphigus Ab inh 102, proKLK7 act 0, rCAG binder 3 and ADAM10 inh -2.
For COc1cc2ccccc2cc1C(=O)N(CCN(C)C)c1nc2c(OC)ccc(OC)c2s1 the results were ADAM17 inh 1, MPTP inh 67*, proKLK7 act -1, rCAG binder 2, ADAM10 inh 0, Rh123 counter -8, MPTP swell DR >100 and MPTP cs DR 52*.
`Cc1ccc(C)c(OCC(=O)Nc2cc(C(=O)O)cc(C(=O)O)c2)c1` gave ADAM17 inh 1, MPTP inh -3, Pemphigus Ab inh 96, proKLK7 act 0, rCAG binder 2 and ADAM10 inh 3.
`Cn1c(=O)c2[nH]c(NN=Cc3ccc(F)cc3)nc2n(C)c1=O` gave ADAM17 inh -1, MPTP inh -1, Pemphigus Ab inh 94, proKLK7 act 0, rCAG binder 3 and ADAM10 inh 2.
For Cn1nc(C(C)(C)C)cc1C(=O)NCc1ccc(N2CCCC2=O)cc1 the results were ADAM17 inh -4, MPTP inh 95*, Pemphigus Ab inh 109, proKLK7 act 0, rCAG binder -5, ADAM10 inh -4 and Rh123 counter 93*.
For COCCCNCCCCOc1ccc(Br)cc1C the results were ADAM17 inh 5, MPTP inh 63*, Pemphigus Ab inh 102, proKLK7 act 0, rCAG binder 3, ADAM10 inh 0, Rh123 counter -13, MPTP swell DR 8.7* and MPTP cs DR >80.
`CCN(CC)C(=O)C1=C(C)N(Cc2ccccc2)C(=O)C(CC(=O)NCc2cccs2)C1` (centres undefined) gave ADAM17 inh -2, MPTP inh 1, proKLK7 act 1, rCAG binder -1 and ADAM10 inh -1.
`CCOC(=O)C1=CC[C@@H](c2ccccc2)C(C#N)(C#N)[C@H]1/C=C/c1ccccc1` gave ADAM17 inh 4, proKLK7 act 0, rCAG binder 6 and ADAM10 inh 5.
For CCC1CCc2sc(C(=O)NC3CCN(Cc4ccccc4)CC3)cc2C1 (centres undefined) the results were ADAM17 inh 3, MPTP inh 76*, Pemphigus Ab inh 111, proKLK7 act 1, rCAG binder -4, ADAM10 inh 4, Rh123 counter -5, MPTP swell DR 11* and MPTP cs DR 27*.
Cc1onc(-c2c(F)cccc2Cl)c1C(=O)OCc1cnc(Cl)s1 was read as ADAM17 inh -2, MPTP inh 52*, Pemphigus Ab inh 105, proKLK7 act 0, rCAG binder -6, ADAM10 inh 4, Rh123 counter 5, MPTP swell DR inactive and MPTP cs DR 66*.
`COC[C@H]1CCCN1c1cccc2c1S(=O)(=O)N1CC[C@@H](C1)O2` gave ADAM17 inh -7, proKLK7 act 0, rCAG binder 5 and ADAM10 inh 1.
`O=C1Nc2ccccc2C(O)(C(=O)NCc2ccco2)N1c1ccc(Cl)cc1` (centres undefined) gave MPTP inh 90*, Pemphigus Ab inh 102 and Rh123 counter 87*.
Screening CCC(C)c1ccc(OCC(=O)Nc2ccc3[nH]c(=O)[nH]c3c2)cc1 (centres undefined) returned ADAM17 inh -1, MPTP inh 1, Pemphigus Ab inh 119, proKLK7 act 0, rCAG binder -2 and ADAM10 inh 3.
O=C(/C=C/c1ccccc1)NC(NC(=S)Nc1cc(Cl)ccc1Cl)C(Cl)(Cl)Cl (centres undefined) was read as ADAM17 inh -2, MPTP inh 97*, Pemphigus Ab inh 126, proKLK7 act 0, rCAG binder 12, ADAM10 inh 1 and Rh123 counter 74*.
